What all share (assay): NCI-60 one-dose screen, 48 h (100 = growth as untreated, 0 = no growth, -100 = all killed)
What all share (conditions): 10 µM unless noted

The test system of assay [1] is NCI-H23 lung.
The test system of assay [2] is NCI-H226 lung.
For assay [3], the system named is NCI-H322M lung.
Assay [4] relates to HOP-62 NSCLC.
The test system of assay [5] is NCI-H460 lung.
In assay [6] the test system is HOP-92 NSCLC.
For assay [7], the system named is NCI-H522 lung.
The subject of assay [8] is A549/ATCC NSCLC.
Assay [9] has as its system 786-0 renal.
Assay [10] deals with COLO 205 colon.
In assay [11] the test system is DU-145 prostate.
Assay [12] deals with K-562 leukemia.
Assay [13] deals with MALME-3M melanoma.
For assay [14], the system named is MDA-MB-231 breast.
The test system of assay [15] is RXF 393 renal.
The subject of assay [16] is SF-268 CNS.
For assay [17], the system named is SF-295 CNS.
Assay [18] deals with SF-539 CNS.
Assay [19] relates to UACC-257 melanoma.
For assay [20], the system named is M14 melanoma.

Molecules are shown by their SMILES. About 83,000 compounds went through this panel and 20% of them were active in at least one assay; those are over-represented in the sample as a whole.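 Results are percent growth after 48 hours of single-concentration exposure. 100 means growth as in untreated cells, lower positive values show inhibition; negative values down to -100 show cell death.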 Values without a mark were called inactive. Activity calls are given as the source filed them. Rule for the calls: active = growth percent below 10; inactive = the rest.

Take `Cc1cc(N2CCN(C)CC2)nc(NCc2cc(Nc3ccnc4cc(Cl)ccc34)ccc2F)n1`: the growth in [1] was 25.4%; in assay [2], 40.1%; in assay [3], 8.43% (active); in assay [4], -14.2% (active); in assay [5], -54.3% (active); in [6], 5.13% (active). The growth in [7] is -8.53% (active); in [8] it was -17% (active); in assay [9], -26.9% (active); in assay [10], -61.6% (active); in assay [11], 10.5%; in assay [12], 2.5% (active). The growth is -76.6% (active) in [13]; -56.5% (active) in assay [14]; -70.9% (active) in assay [15]; 8.21% (active) in assay [16]; -70.1% (active) in [17]; -83.4% (active) in assay [18]. For the same molecule, the growth is -73.5% (active) in [19] and -65% (active) in [20].

`CC(C)c1ccc(-n2c(=S)[nH]c3sc4c(c3c2=O)CCC(=O)C4)cc1`: the growth is 36.2% in assay [1]; 84.9% in [2]; 78% in assay [3]; 33.9% in assay [4]; 30.3% in assay [5]; -6.71% (active) in assay [6]. Also, the growth was 6.26% (active) in assay [7]; 71.1% in [8]; 102% in [9]; 92.7% in [10]; 104% in [11]; 56.7% in assay [12]. For the same molecule, the growth in assay [13] was 88.7%; in assay [14], 68.3%; in assay [15] it was 48.9%; in [16] it was 28.7%; in [17] it was 21.1%; in assay [18], 23.3%. In addition, the growth in [19] was 75.3%; in assay [20] it was 60.4%.

Regarding `C/C(=C(\c1ccc(OCCN2CCCCCC2)cc1)c1ccc(OC(=O)Cc2ccccc2)cc1)c1ccc(Cl)cc1`, the growth in assay [1] is 48.5%; in assay [2], 91.2%; in [3], 73.5%; in [4], 7.91% (active); in [5], -60.1% (active); in assay [6], 49.5%. Further, the growth in assay [7] is 38.8%; in [8], 31.7%; in [9] it was -42% (active); in [10], -79.7% (active); in [11] it was 62.3%; in assay [12], -35.1% (active). The growth in assay [13] is 22.6%; in assay [14] it was 35.1%; in [15] it was 21.1%; in [16], 49%; in assay [17], 3.77% (active); in assay [18] it was 46.9%. Further, the growth in assay [19] was 5.81% (active); in assay [20], -53.1% (active).

Regarding `COc1ccc(Nc2ncc(C(N)=O)c(NCCCNC(=O)C3CCC3)n2)cc1`, the growth in assay [1] is 76.9%; in assay [2], 62.7%; in [3], 79%; in [4] it was 35.9%; in assay [5], 68.6%; in assay [6] it was 60.6%. The growth is 77.1% in assay [7]; 83.1% in [8]; 74.1% in assay [9]; 3.6% (active) in [10]; 77.3% in [11]; 39.5% in assay [12]. The growth in assay [13] was 95.2%; in assay [14], 26.5%; in assay [15] it was 17%; in [16], 80.9%; in assay [17], 75.7%; in [18], 14.3%. For the same molecule, the values for the growth in assay [19] and in assay [20] were 112% and 67.7%, respectively.

As for `O=C(O)c1cccc(N/C=C/C(=O)c2cc3cc(Br)ccc3oc2=O)c1`, the growth in assay [1] was 98.1%; in assay [2], 94.6%; in assay [3] it was 100%; in assay [4] it was 93.7%; in assay [5], 97%; in assay [6] it was 103%. Besides, the growth in [7] was 91.8%; in assay [8], 92.4%; in [9], 99.4%; in assay [10], 110%; in [11], 108%; in assay [12] it was 119%. The growth is 104% in [13]; 93.6% in assay [14]; 107% in assay [15]; 90.4% in assay [16]; 104% in assay [17]; 96% in assay [18]. For the same molecule, the growth was 99.2% in [19] and 94.2% in assay [20].

For the molecule `CCNC(=O)Oc1ccc(/C(=C(/C)Cc2ccc(OC)cc2)c2ccc(OCCN3CCCCCC3)cc2)cc1`, the growth in assay [1] is 75.9%; in assay [2], 96.2%; in [3], 95.5%; in assay [4] it was 84.4%; in assay [5], 30.6%; in assay [6], 40.8%. Further, the growth in assay [7] is 54.2%; in assay [8], 54.9%; in assay [9] it was 72%; in [10], 28.7%; in [11], 92.2%; in assay [12], 5.8% (active). The growth in [13] was 109%; in assay [14] it was 64.1%; in [15] it was 68.3%; in assay [16], 74.5%; in [17], 88.4%; in [18], 96.4%. In addition, the growth in assay [19] was 76.7%; in [20], 68.3%.

For `CC(C)(C)c1cc(C=Nc2cccc(C(F)(F)F)c2)c(O)c(C(C)(C)C)c1`, the growth in [1] was 88.5%; in assay [2] it was 91.4%; in [3] it was 95.3%; in assay [4], 95.7%; in assay [5], 107%; in assay [6] it was 90.9%. Also, the growth in assay [7] is 73.5%; in assay [8], 84.1%; in assay [9] it was 107%; in [10], 119%; in [11], 107%; in [12], 70.2%. Besides, the growth was 108% in [13]; 98.3% in assay [14]; 94.3% in [15]; 90.1% in assay [16]; 97.4% in assay [17]; 101% in assay [18]. The growth in assay [19] is 78.7%; in [20] it was 100%.

As to `Cn1c(O)c(C(/C=C/c2ccccc2)=Nc2ccccc2N)c(=O)n(C)c1=O`, the growth is 94.2% in [1]; 97.9% in [2]; 105% in [3]; 105% in [4]; 104% in assay [5]; 82.4% in assay [6]. Also, the growth in [7] is 90.3%; in assay [8], 103%; in [9], 103%; in [10], 95%; in [11], 117%; in assay [12], 55.9%. Further, the growth in assay [13] was 118%; in assay [14], 91.4%; in assay [15], 109%; in [16], 114%; in [17], 105%; in [18], 107%. In addition, the growth in assay [19] was 106%; in assay [20], 104%.
